For one experiment, the target named is RASSF3. The experiment can be described thus: pooled miR-30 sensor sort-seq; sequence = guide strand. The conditions noted are these: shRNA.
TCTTTGATCTCCTCTTTGCTGA gave a sensor-assay potency score (higher = more potent) of -0.385. With TTTATGAACTTTCTCTTTGATC, the sensor-assay potency score (higher = more potent) is -0.905. For TTCAAGGTCATCTTCAACTTGT, the sensor-assay potency score (higher = more potent) is 0.533. Sequence TGTATTTATGAACTTTCTCTTT registered a sensor-assay potency score (higher = more potent) of -0.702. TAAGTTGTATTTATGAACTTTC showed a sensor-assay potency score (higher = more potent) of -0.5. As for TTTGATCTCCTCTTTGCTGAGG, the sensor-assay potency score (higher = more potent) was -0.279. Same read-out and setting: the value for TCTCTTTCTCAACATCTTGTTG was -1.22. Same read-out and setting: the value for TTTGCTGAGGTAACTGTGGGTT was 0.0248; that for TATTTATGAACTTTCTCTTTGA was -0.498. Same read-out and setting: the value for TTGTCTGTGACTGCTAAGTTGT was -0.937. Take TTCATCTTCTTCCTTGTCCAAG: the sensor-assay potency score (higher = more potent) is -0.91. On to TTTCTCTTTGATCTCCTCTTTG, for which the sensor-assay potency score (higher = more potent) was -0.943.

A further experiment concerns the target RASSF5. Described as above. The following applies: shRNA.
Regarding TCGCGTGTTGTAGCTGTCGATC, the sensor-assay potency score (higher = more potent) was -1.47.

In turn, TTATATATAGCTATATGCCTTT yielded a sensor-assay potency score (higher = more potent) of -0.531. Same read-out and setting: the figure for TTAAAAAGTGCAAACTTCTGGG is 0.479; for TAGCTGTCGATCTTCTGCTTGA it is -0.141; for TTCTGGAAGAGCACTTGTCCGT it is -0.498.

In the case of TTGTCCGTCCTTGTGTATCCGC, the sensor-assay potency score (higher = more potent) is -0.676.

In turn, TGAAGCTACACGAACAAGCTTG yielded a sensor-assay potency score (higher = more potent) of 0.101. Still for that read-out and setting: the figure for TTTACAGTTAGTGCAGCGCAGC is -1.3; for TTGTCCACAACCATGAACTTCT it is 0.0348; for TTCTCCTTTAGCACAAAGCTGA it is -0.406. Same read-out and setting: the value for TTAAGTGTGAACAACAGGCACC was -0.19. Sequence TTCTCTCGCGTGTTGTAGCTGT displayed a sensor-assay potency score (higher = more potent) of 0.0292.

Another experiment deals with RASSF8. The experiment is described as above. The following applies: shRNA.
TTAGCTTCTTCAACTCATCTGC: the sensor-assay potency score (higher = more potent) came to 0.759. The same measure, in the same setting: the figure for TTAATTTGTTTTCACATTCTGT is -0.415. In the case of TATTTCATTAGATTCCAGCTGT, the sensor-assay potency score (higher = more potent) came out at 1.11. On the same count and under the same terms, the figure for TTCTATTTCATTAGATTCCAGC is -0.148.

TTTGCAGTTATTCAGCACCTTT returned a sensor-assay potency score (higher = more potent) of -1.3. TACATCGTTTCTTTTGATCTTT had a sensor-assay potency score (higher = more potent) of -0.624.

TTCTCTATAAGGGTGTACCTTC gave a sensor-assay potency score (higher = more potent) of -0.973.

TTGATTGATTTGTCAATCTGAG displayed a sensor-assay potency score (higher = more potent) of -0.187. The same measure, in the same setting: the figure for TTGATCTTTTGCTCTAGACGGA is -0.232. For TATTTCTTGAAGTTGATCCTTC, the sensor-assay potency score (higher = more potent) came to 0.825. On the same count and under the same terms, the value for TTGAAGTTGATCCTTCAGCTGT was -0.249; that for TAAGGCTATGACAACCTCCTGG was 0.0646.

For another experiment, the target named is RBFOX1. The description is as above. The conditions noted are these: shRNA.
Consider TTATTCATTATCTAGCATCTGT, for which the sensor-assay potency score (higher = more potent) amounted to 0.299. In turn, TTCTAGAACTTAACAACTCCAC yielded a sensor-assay potency score (higher = more potent) of -0.286. Still for that read-out and setting: the value for TACACATGAGGACTTAACCTAT was -0.971; that for TTACATAATATAGCACTCTGGA was -0.421.

The values are drawn from the OligoGym collection.
Further: reference of the scale not given here.
